In the library only some 2.2% were active in any assay of this set; here they are far more common.
Beta cell apopt: blocks beta cell apoptosis. AID 435005. 300,000 tested, 0.8% active. INS-1E cytokine-induced death, ATP luminescence, 48 h; percent of positive-control rescue, neutral wells zero. protection from apoptosis, % (no concentration beside the values);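 active means Every replicate reaches about 75%, or at least half do and their mean reaches it too, limit read from the data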;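 further: 0% = cytokine-treated negative control wells and 100% = positive control rescue; higher means more ATP so stronger rescue from cytokine killing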
CSC inhib: cancer stem cell inhibition; inhibition, % at 7.5 µM; cancer stem cell-like cells viability, luminescence; 300,000 tested, 1.1% active; AID 2717; in the data active means inhibition above about 75%; tested in HMLE shEcad cells
Shn3 inh set2: inhibitors of Schnurri-3 3'UTR reporter in osteoblasts. inhibition, % at 12.5 µM. Clone20 osteoblast Shn3 3'UTR firefly luciferase, 24 h. 360,000 tested, 0.52% active;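 active means mean inhibition of at least 75% with every replicate also reaching 75%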;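 further: 0% = median of neutral control wells and 100% = pilot-screen positive control compound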
PfHsp90 set2: inhibits growth of yeast expressing Plasmodium falciparum Hsp90. S. cerevisiae expressing PfHsp90, BacTiter-Glo ATP, 48 h; yeast lacking PDR1 and PDR3 efflux regulators. inhibition, % at 9.4 µM. 310,000 tested, 0.32% active. AID 504621;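 active means every replicate shows inhibition above about 80%, whatever the replicate mean, limit read from the data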;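 further: 0% = DMSO neutral controls and 100% = 20 µM radicicol positive controls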
Calb FLC: affects C. albicans growth with fluconazole. growth inhibition, % (concentration not given with the values). AID 1979. 300,000 tested, 0.57% active. C. albicans CaCi-2 (fluconazole-resistant clinical isolate) + fluconazole, Alamar Blue growth, 48 h;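 active means growth inhibition above about 58% in most replicates, limit read from the data, passing the limit was not always enough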;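 further: all wells also contain fluconazole at 8 µg/ml as a sub-toxic cotreatment; 0% = median of DMSO wells and 100% = median of geldanamycin control wells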
Active calls of the source: *; x = not tested or not shown.

SMILES	Beta cell apopt	CSC inhib	Shn3 inh set2	PfHsp90 set2	Calb FLC
CC(=O)c1cccc(NC(=O)N2C[C@H]3C[C@@H](C2)c2cccc(=O)n2C3)c1	-1.1	-0.7	-8.0	1.1	4.1
Brc1ccc(-[n+]2c(-c3ccccc3)cc(-c3ccccc3)cc2-c2ccccc2)cc1	128.7*	44.1	89.7*	21.7	-11.5
[O-]c1ccccc1-[n+]1c(-c2ccccc2)cc(-c2ccccc2)cc1-c1ccccc1	95.2*	37.9	-4.0	5.1	96.2*
Oc1ccccc1-[n+]1c(-c2ccccc2)cc(-c2ccccc2)cc1-c1ccccc1	42.2	16.2	-13.4	15.2	2.4
CCCOC(=O)c1ccc(-[n+]2c(-c3ccccc3)cc(-c3ccccc3)cc2-c2ccccc2)cc1	123.0*	2.2	52.5	4.7	-10.1
Nc1ccc(-c2ccccc2)cc1	x	x	-7.2	-4.6	x
Nc1ccccc1-[n+]1c(-c2ccccc2)cc(-c2ccccc2)cc1-c1ccccc1	39.3	7.1	0.5	-18.5	87.3*
CC1Oc2cc3c(-c4c(O)cc(O)c5c(O)c6c(cc45)OC(C)C(C)C6=O)c(O)cc(O)c3c(O)c2C(=O)C1C (configuration not stated)	108.8*	-3.1	87.9*	-41.5	-11.6
Oc1c(Br)cc(-c2ccccc2)cc1Br	x	x	18.6	-28.9	x
O=C(O)c1ccc(-[n+]2c(-c3ccccc3)cc(-c3ccccc3)cc2-c2ccccc2)cc1	1.4	-3.6	0.0	-30.8	-14.4
Cc1ccccc1-[n+]1c(-c2ccccc2)cc(-c2ccccc2)cc1-c1ccccc1	100.3*	26.8	29.6	6.2	112.2*

Source: PubChem BioAssay (Broad Institute)
